In PubChem BioAssay (Tox21):
Several values for one entry are separate records, joined by “and”; a condition that tells them apart may be missing. Identical values can stand only once. Results filed as inconclusive are left out. Where a structure was tested more than once in an assay, its records may differ in their call. Activity calls are given as the source filed them. Unless noted, calls follow the shape of the dose curve; as a rule, active = well fitted curve in the direction sought with a large enough effect in the repeat runs; inconclusive = weak or mixed curves; inactive = no such curve, though single readings can be large; an effect the other way counts as inactive or inconclusive.

Columns and labels:
[1] = target: Thyrotropin-releasing hormone receptor (Homo sapiens) (UniProt P34981); test: qHTS assay to identify small molecule agonists of the thyrotropin-releasing hormone receptor (TRHR) signaling pathway (AID 1346891; calls by dose curve;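 also: HEK293 cells expressing TRHR with calcium dye readout; series mostly up to about 58 µM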)
Summary of the method: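 Kinetic fluorescence (3 min, 1 s intervals) reported intracellular calcium after compound transfer onto TRHR-Hek293 cells pre-loaded with dye for 2 h at 37 °C.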

[2] = Human pregnane X receptor (PXR) small molecule agonists, qHTS cell viability counter screen (AID 1346977); also: nearly all actives have a fitted effect of over 50% in size; also: potency is read from the fitted curve at half-maximal effect
Summary of the method: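 HepG2 cells stably carrying the PXR-Luc reporter are cultured with 5% charcoal-stripped FBS and treated with compounds for 24hr. CellTiter-Fluor is added at 23hr and fluorescence is read after 1hr.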

[3] = Caspase-3/7 induction in HepG2 cells by small molecules, qHTS assay (AID 1346978); also: nearly all actives have a fitted effect of over 15% in size; also: potency is read from the fitted curve at half-maximal effect
Summary of the method: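 Caspase-3/7 induction was measured by Caspase-Glo 3/7 luminescence (30 min, room temperature) after a 17 hr compound exposure of wild-type HepG2 cells seeded at 2,000 per well and pre-incubated 5 hr.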

[4] = Caspase-3/7 induction in CHO-K1 cells by small molecules, qHTS cell viability counter screen (AID 1346979); also: nearly all actives have a fitted effect of over 35% in size; also: potency is read from the fitted curve at half-maximal effect
Summary of the method: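 Seeding: 1,500 CHO-K1 cells/well. Rest: 5hr, 37C. Treatment: compounds in DMSO, 16hr. Read: CellTiter-Fluor, 1hr, fluorescence.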

[5] = Caspase-3/7 induction in CHO-K1 cells by small molecules, qHTS assay (AID 1346980); also: nearly all actives have a fitted effect of over 15% in size
Summary of the method: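 Luminescent Caspase-Glo 3/7 read (30min, room temperature) quantified apoptosis induction. Cells were wild-type CHO-K1, treated with compound for 17hr at 37 C and 5% CO2.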

[6] = Caspase-3/7 induction in HepG2 cells by small molecules, qHTS cell viability counter screen (AID 1346981); also: nearly all actives have a fitted effect of over 30% in size; also: potency is read from the fitted curve at half-maximal effect; as to activity change, negative = cytotoxicity: series mostly up to about 92 µM
Summary of the method: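 Counter screen for cytotoxicity: HepG2 exposed 16 hr to compounds, then CellTiter-Fluor viability signal (fluorescence, 1 hr reagent incubation).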

[7] = target: Nuclear receptor subfamily 1 group I member 2 (Homo sapiens) (UniProt O75469); test: Human pregnane X receptor (PXR) small molecule agonists, qHTS assay (AID 1346982); also: nearly all actives have a fitted effect of over 35% in size; also: potency is read from the fitted curve at half-maximal effect
Summary of the method: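 Luminescence (ONE-Glo, 30 min RT) after 24 hr compound exposure of PXR-Luc HepG2 cells; cells rested 5 hr post-plating in 5% charcoal-stripped FBS medium.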
% is scaled to controls: 0 for no effect and ±100 for the full control effect.

Chain of Thyrotropin-releasing hormone receptor (Homo sapiens) (P34981 whole entry, looked up): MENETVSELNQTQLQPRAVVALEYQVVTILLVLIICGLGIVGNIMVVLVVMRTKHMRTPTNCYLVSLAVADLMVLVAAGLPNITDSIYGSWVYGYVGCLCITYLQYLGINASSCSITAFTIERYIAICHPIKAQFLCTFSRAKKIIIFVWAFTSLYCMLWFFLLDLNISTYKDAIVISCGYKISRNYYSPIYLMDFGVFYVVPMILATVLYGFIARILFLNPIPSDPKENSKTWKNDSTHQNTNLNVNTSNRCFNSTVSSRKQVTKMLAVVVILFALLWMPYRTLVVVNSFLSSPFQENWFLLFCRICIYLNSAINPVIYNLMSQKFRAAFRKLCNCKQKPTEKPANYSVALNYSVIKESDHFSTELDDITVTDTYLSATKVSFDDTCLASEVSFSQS
Chain of Nuclear receptor subfamily 1 group I member 2 (Homo sapiens) (O75469 whole entry, looked up): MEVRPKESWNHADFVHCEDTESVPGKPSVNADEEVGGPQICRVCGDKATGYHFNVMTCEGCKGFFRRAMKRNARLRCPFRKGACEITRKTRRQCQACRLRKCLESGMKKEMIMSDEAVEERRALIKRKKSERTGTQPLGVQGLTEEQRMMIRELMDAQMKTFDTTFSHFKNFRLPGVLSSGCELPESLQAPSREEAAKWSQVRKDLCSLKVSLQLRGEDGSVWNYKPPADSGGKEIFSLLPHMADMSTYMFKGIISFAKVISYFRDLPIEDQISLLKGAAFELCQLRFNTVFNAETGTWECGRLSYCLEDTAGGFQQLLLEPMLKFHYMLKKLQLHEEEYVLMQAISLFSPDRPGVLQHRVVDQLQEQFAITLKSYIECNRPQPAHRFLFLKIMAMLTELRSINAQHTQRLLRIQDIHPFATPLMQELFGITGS

CCCCCCCCCCCCCC=O
inactive: activation [1] 0.0389% [at 5.23 µM] | activity change, negative = cytotoxicity [2] -1.66% [at 8.39 µM] | caspase activation [3] -1.41% [at 8.39 µM] | activity change, negative = cytotoxicity [4] 0.0836% [at 8.39 µM] | caspase-3/7 activation [5] 1.18% [at 8.39 µM] | activity change, negative = cytotoxicity [6] -0.047% [at 8.39 µM] | activation [7] -0.115% [at 8.39 µM]

COC(=O)C1=C(C)NC(C)=C(C(=O)OC)C1c1ccccc1[N+](=O)[O-]
30.7 µM (active) and inactive: Potency [6]
active: Potency [4] 48.6 µM and 26.6 µM
inactive: outcome [1] | Potency [3] | outcome [5]
48.6 µM (active) and inactive: Potency [2]

COc1nc(N)nc2c1ncn2[C@@H]1O[C@H](CO)[C@@H](O)[C@@H]1O
inactive: outcome [1] | Potency [2] | Potency [3] | Potency [4] | outcome [5] | Potency [6]

CC(NC(CCc1ccccc1)C(=O)O)C(=O)N1C(=O)N(C)CC1C(=O)O (stereo not given)
inactive: outcome [1] | Potency [2] | Potency [3] | Potency [4] | outcome [5] | Potency [6] | Potency [7]

O=c1cc(-c2ccccc2)oc2ccccc12
inactive: outcome [1] | Potency [2] | Potency [3] | outcome [5] | Potency [6]
active: Potency [4] 68.2 µM | Potency [7] 54.5 µM and 24.2 µM

CC1=CC(C)C(C=O)CC1 (stereo not given)
inactive: outcome [1] | Potency [2] | Potency [3] | Potency [4] | outcome [5] | Potency [6] | Potency [7]

C=C(C)C(=O)OCCCCCCCC(C)C
active: Potency [2] 976 nM | Potency [4] 1.09 µM | Potency [6] 1.38 µM | Potency [7] 0.87 µM
inactive: outcome [1] | Potency [3] | outcome [5]

CCC(C)S (stereo not given)
inactive: activation [1] 0.209% [at 2.04 µM] | activity change, negative = cytotoxicity [2] 2.43% [at 3.27 µM] | caspase activation [3] -0.355% [at 3.27 µM] | activity change, negative = cytotoxicity [4] 5.39% [at 3.27 µM] | caspase-3/7 activation [5] 1.28% [at 3.27 µM] | activity change, negative = cytotoxicity [6] -0.646% [at 3.27 µM] | activation [7] -2.18% [at 3.27 µM]

CCCCOCCOCCOCCCC
inactive: outcome [1] | Potency [2] | Potency [3] | Potency [4] | outcome [5] | Potency [6] | Potency [7]

CCn1ccnc1CC1COc2ccccc2O1 (stereo not given)
active: Potency [7] 26.6 µM
inactive: outcome [1] | Potency [2] | Potency [3] | Potency [4] | outcome [5] | Potency [6]

C/C=C(\C)C#N
inactive: outcome [1] | Potency [2] | Potency [3] | Potency [4] | outcome [5] | Potency [6] | Potency [7]

CCCCC/C=C\CCC=O
inactive: outcome [1] | Potency [2] | Potency [3] | Potency [4] | outcome [5] | Potency [6] | Potency [7]

O=C(c1ccccc1)C1CCCCC1
inactive: outcome [1] | Potency [2] | Potency [3] | Potency [4] | outcome [5] | Potency [6] | Potency [7]

O=C(O)CCCl
inactive: outcome [1] | Potency [2] | Potency [3] | Potency [4] | outcome [5] | Potency [6]
active: Potency [7] 61.9 µM

O=c1n(CCO)c(=O)n(CCO)c(=O)n1CCO
inactive: outcome [1] | Potency [2] | Potency [3] | Potency [4] | outcome [5] | Potency [6] | Potency [7]

O=C1CC2CC1C1CCCC21 (stereo not given)
inactive: outcome [1] | Potency [2] | Potency [3] | Potency [4] | outcome [5] | Potency [6]

Cn1c(N)c(N=O)c(=O)n(C)c1=O
inactive: outcome [1] | Potency [2] | Potency [3] | Potency [4] | outcome [5] | Potency [6] | Potency [7]

CCC(=O)OC(C)c1ccccc1 (stereo not given)
inactive: outcome [1] | Potency [2] | Potency [3] | Potency [4] | outcome [5] | Potency [6] | Potency [7]

Cc1sccc1Br
inactive: outcome [1] | Potency [2] | Potency [3] | Potency [4] | outcome [5] | Potency [6] | Potency [7]

CO[C@]12C[C@@H](COC(=O)c3cncc(Br)c3)CN(C)[C@@H]1Cc1cn(C)c3cccc2c13
inactive: outcome [1] | Potency [2] | Potency [3] | Potency [4] | outcome [5] | Potency [6] | Potency [7]

NS(=O)(=O)c1cc2c(cc1Cl)NC(C1CC3C=CC1C3)NS2(=O)=O (stereo not given)
inactive: outcome [1] | Potency [2] | Potency [3] | Potency [4] | outcome [5] | Potency [6] | Potency [7]

O=C1CCCC(=O)C1
inactive: outcome [1] | Potency [2] | Potency [3] | Potency [4] | outcome [5] | Potency [6] | Potency [7]

NCCc1cnc[nH]1
inactive: outcome [1] | Potency [2] | Potency [3] | Potency [4] | outcome [5] | Potency [6]

C=C1CC[C@H]2C[C@@H]1C2(C)C
inactive: outcome [1] | Potency [2] | Potency [3] | Potency [4] | outcome [5] | Potency [6] | Potency [7]

O=C(O)CCCc1ccccc1
inactive: outcome [1] | Potency [2] | Potency [3] | Potency [4] | outcome [5] | Potency [6] | Potency [7]

COC(=O)c1ccc(C)cc1C1=NC(C)(C(C)C)C(=O)N1 (stereo not given)
inactive: outcome [1] | Potency [2] | Potency [3] | Potency [4] | outcome [5] | Potency [6]

CCC(C)C1CCCCC1=O (stereo not given)
inactive: outcome [1] | Potency [2] | Potency [3] | Potency [4] | outcome [5] | Potency [6] | Potency [7]

CCN(Cc1ccncc1)C(=O)C(CO)c1ccccc1 (stereo not given)
inactive: outcome [1] | Potency [2] | Potency [3] | Potency [4] | outcome [5] | Potency [6]

CC(C)NCCCC1(C(N)=O)c2ccccc2-c2ccccc21
inactive: outcome [1] | Potency [2] | Potency [3] | Potency [4] | outcome [5] | Potency [6]
active: Potency [7] 23.7 µM

CC(C)(O)C(=O)c1ccccc1
inactive: outcome [1] | Potency [2] | Potency [3] | Potency [4] | outcome [5] | Potency [6] | Potency [7]

CN(C)CCCN1c2ccccc2CCc2ccc(Cl)cc21
inactive: outcome [1] | outcome [5]
active: Potency [2] 30.6 µM and 29.8 µM | Potency [3] 61.1 µM | Potency [4] 68.6 µM and 29.8 µM | Potency [6] 61.1 µM and 29.8 µM
